# Experimental data published in PubChem BioAssay AID743395 (Broad Institute, 2014).
# The whole screen tested about 1,200 compounds, of which about 480 (40%) were called active. The set was probably picked from earlier hits. A selection follows. Potency and affinity values are given separately. Unmarked numbers belong to inactive results. No rule for the calls is given here.
# Assay: HepG2 cell cytotoxicity, dose response, cytotoxicity control, CellTiter-Glo luminescence, cherry-pick, set 2 (AID 743395);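 also: 0% = neutral control wells and -100% = positive control wells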
# Details: HepG2 viability, CellTiter-Glo ATP luminescence, 72 h; series mostly up to 26 µM; activity change, negative = cytotoxicity: at the top concentration
row,Compound,"activity change, negative = cytotoxicity [%]"
1,CO[C@@H](CN(C)S(=O)(=O)c1ccc(C)cc1)[C@H](C)CN([C@@H](C)CO)S(=O)(=O)c1cccc(Cl)c1,-16.6
2,O=C(Cc1ccccn1)NCC[C@@H]1CC[C@H](NC(=O)Nc2ccc(C(F)(F)F)cc2)[C@@H](CO)O1,1.07
3,O=C(O)c1ccccc1-c1nc(-c2ccccc2)c(-c2ccccc2)[nH]1,-25.1
4,O=C(NCc1ccccc1)C(c1ccc(-c2ccccc2)cc1)n1c(=O)c(-c2cc3ccccc3[nH]2)nc2ccccc21 (centres undefined),-5.02
5,COc1cc2c(cc1OC)C(c1cccs1)N(C(=O)c1cccnc1)CC2 (centres undefined),-25.9
6,Cc1cc(C(=O)CN2CCN(CC(=O)Nc3ccc(F)cc3)CC2)c(C)n1C1CC1,-2.91
7,CCOc1ccc(C(=O)NCC(=O)N2CCN(Cc3ccccc3)CC2)cc1,-6.18
8,CCCOc1ccc(C(=O)CCCC(=O)c2ccc(OCCC)cc2)cc1,-3.1
9,CN1/C(=C\C=C2/SC(=S)N(CC(=O)O)C2=O)C(C)(C)c2ccccc21,-18.5
10,C=CCN(CC=C)C(=S)Nc1ccc(OC)c(OC)c1,-1.78
11,Cc1ccc(CNC(=O)COC(=O)c2ccc(S(=O)(=O)N(C)C)cc2)cc1,7.94
12,CCOc1ccc(C(=O)NNC(=O)CCNC(=O)c2ccc(Br)cc2)cc1OC,-12.4
13,Cc1nnc(NC(=O)CSc2nccn2-c2cccc(C)c2C)s1,-16.7
14,Cc1cc(Br)c(NC(=O)C(C)Sc2nnnn2C)c(Br)c1 (centres undefined),3.4
15,NS(=O)(=O)c1ccc(NNC(=O)c2ccc(Br)o2)c([N+](=O)[O-])c1,-24.1
16,CC(C)NC(=O)c1ccc(COc2cccc3ccccc23)o1,-11.9
17,Cc1cc(C(=O)NNC(=O)c2ccc(Cl)c(S(N)(=O)=O)c2)c(C)o1,14.8
18,Cc1ccc(S(=O)(=O)N2CCOCC2)cc1NC(=O)CSc1n[nH]c(N)n1,-17
19,O=C(Nc1ccccc1F)N1C[C@H]2[C@@H](c3ccccc31)[C@@H](CO)N2C(=O)c1ccccn1,-6.17
20,COc1ccccc1NS(=O)(=O)c1cc(C(=O)N2CCCCCC2)ccc1C,-19.5
21,COc1ccccc1NS(=O)(=O)c1cc(N=N/C(C(=O)Nc2ccc(Cl)cc2)=C(/C)O)ccc1C,-9.69
22,Cc1ccc(C(=O)NNC(=O)c2ccc(S(=O)(=O)N3CCCCC3)cc2)cc1,0.237
23,O=C(NC(=S)Nc1ccc(-c2ccccc2)cc1)c1ccccc1,-2.74
24,CNC(=O)C1CC(=O)N(c2ccc(OCC(=O)Nc3ccccc3)cc2)C1 (centres undefined),-11.5
25,COc1ccccc1N1CC(C(=O)Nc2ccc(S(=O)(=O)N3CCCC3)cc2)CC1=O (centres undefined),-10.9

row,Compound,"activity change, negative = cytotoxicity [%]"
1,COc1ccc(C2=NOC(C(=O)NCc3ccccc3)C2)cc1 (centres undefined),-14
2,COc1ccc(Cc2nnc(NC(=O)c3ccc(F)cc3)s2)cc1OC,-2.21
3,COc1ccc2c(c1)c(CC(=O)OCC(=O)O)c(C)n2C(=O)c1ccc(Cl)cc1,-10.6
4,Cc1ccc(S(=O)(=O)N2CCN(C(=O)COC(=O)/C=C/c3ccc(Cl)cc3)CC2)c(C)c1,5.43
5,N#Cc1ncn(C2OC(CO)C(O)C2O)c1N (centres undefined),-7.3
6,Cc1cc(Cl)cc(C)c1OCCn1ccnc1,3.36
7,Cc1ccc(NC(=O)COC(=O)CCC2CCCC2)c(Br)c1,-10.8
8,COc1ccc2c3c([nH]c2c1)[C@@H](CO)N(S(=O)(=O)c1cn(C)cn1)CC31CCN(CC2CCCCC2)CC1,-1.36
9,CCCC(=O)Nc1ccc2c(c1)C(=O)N(C)C[C@@H](OC)[C@H](C)CN(C(=O)CN1CCOCC1)[C@H](C)CO2,-4.55
10,Cc1ccc(/C=N/NC(=O)C2COc3ccccc3O2)s1 (centres undefined),-13.9
11,NS(=O)(=O)c1ccc(Cl)c(S(N)(=O)=O)c1,-3.33
12,CCN(CC)c1ccc(/C=C(/C#N)c2nc3ccc(C)cc3[nH]2)c(OC(C)C)c1,-32.9
13,Cc1cc(C)c(C(=O)NC2CCCc3c2cnn3-c2cccc(C)c2C)o1 (centres undefined),-9.1
14,CCNC(=S)NNC(=O)CC(C)C,-4.94
15,O=C(/C=C/c1ccco1)NC(=S)Nc1nc(-c2ccc3ccccc3c2)cs1,-2.42
16,CC(=O)NC(=S)Nc1ccc(NC(=S)NC(=O)/C=C/c2ccco2)cc1,-3.21
17,CN(C(=O)c1ccccc1C(=O)OCC(=O)Nc1ccc(S(N)(=O)=O)cc1)c1ccccc1,-17.8
18,CCCCc1nc(Cl)c(CO)n1Cc1ccc(-c2ccccc2-c2nn[nH]n2)cc1,6.61
19,COc1cc(NC(=O)COC(=O)c2n[nH]c3ccccc23)c(C)cc1[N+](=O)[O-],-11.9
20,COCCSc1ccccc1C(=O)Nc1cc([N+](=O)[O-])ccc1OC,-19.6
21,C=CCn1c(SCC(=O)N(C)C2CCS(=O)(=O)C2)nc2ccccc2c1=O (centres undefined),-11.1
22,COC(=O)c1cc2c(=O)c3ccccc3oc2nc1/C=C/N(C)C,6.84
23,O=C(Cc1ccccn1)NCC[C@@H]1CC[C@H](NC(=O)Nc2ccc(C(F)(F)F)cc2)[C@H](CO)O1,2.91
24,CCOC(=O)C1=CN(Cc2ccco2)S(=O)(=O)NC1c1ccc(C(F)(F)F)cc1 (centres undefined),-15
